This excerpt belongs to a sample that is enriched for hits.
FECH inh: blocks human mitochondrial ferrochelatase activity; 3.3% of 20,000 active; calls only at 10 µM (by protocol); P22830; purified FECH, Ni-mesoporphyrin absorbance 550 nm;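 active means enzyme reaction rate more than 3 SD below the solvent-only control wells on the same plate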;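 further: lower slope than DMSO wells means FECH inhibition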
Target sequence (P22830 whole entry, looked up): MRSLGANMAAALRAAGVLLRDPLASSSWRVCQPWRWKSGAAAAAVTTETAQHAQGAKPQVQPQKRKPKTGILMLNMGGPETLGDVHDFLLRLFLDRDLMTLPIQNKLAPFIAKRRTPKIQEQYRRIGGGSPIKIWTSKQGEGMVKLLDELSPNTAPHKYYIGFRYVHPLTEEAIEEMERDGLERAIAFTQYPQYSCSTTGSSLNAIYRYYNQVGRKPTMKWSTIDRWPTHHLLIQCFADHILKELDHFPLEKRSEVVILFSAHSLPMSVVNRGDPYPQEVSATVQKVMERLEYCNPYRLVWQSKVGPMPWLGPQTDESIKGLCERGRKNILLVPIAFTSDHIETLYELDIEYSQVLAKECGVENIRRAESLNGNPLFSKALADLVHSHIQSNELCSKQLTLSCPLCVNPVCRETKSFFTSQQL
* = called active by the depositor; i = inactive; + = active, no number.

SMILES | FECH inh
COc1ccc(CNc2nc3nc(CNc4ccccc4Cl)cc(=O)n3[nH]2)cc1 | i
CN1CCN(C(=O)c2ccc3oc(=O)n(Cc4ccccc4)c3c2)CC1 | i
CCC(=O)Nc1cccc(C(=O)NCc2nc(Cc3cccs3)no2)c1 | i
Fc1ccc(Nc2nc(NCC3CCCO3)nc3c2cnn3-c2ccccc2)cc1 (stereo not drawn) | i
Cc1ccc(N(Cc2nc3nc(C)cc(C)n3n2)S(C)(=O)=O)cc1 | i
NS(=O)(=O)c1ccc(NS(=O)(=O)c2ccc3c(c2)NC(=O)CC(=O)N3)cc1 | i
Cc1ccc(NC(=O)CN2CCN(Cc3ccccc3C)S2(=O)=O)cc1 | i
COc1ccc(OC)c(NC(=O)CN2CCCN(Cc3ccccc3)S2(=O)=O)c1 | i
CN(Cc1noc(-c2ccccc2)n1)C(=O)c1cn(Cc2ccc(F)cc2)nn1 | i
CCc1ccc(S(=O)(=O)NCc2nc3cccnc3n2Cc2ccc(F)cc2)cc1 | i
CCCNCc1cc(=O)n2[nH]c(NCc3ccc(Cl)cc3)nc2n1 | i
Cc1ccccc1NCc1nc2nc(C)c(Cc3ccc(Cl)cc3)c(=O)n2[nH]1 | i
CCOc1ncccc1C(=O)N1CCC2(CC1)C(=O)NCCCN2C | i
Cc1cccc(NC(=O)CN2CCCN(Cc3ccccc3)S2(=O)=O)c1 | i
Clc1ccc(-c2[nH]ncc2CN2CCOC3(CNCCOC3)C2)cc1 (stereo not drawn) | i
Cc1cc(C)cc(NC(=O)NCCc2nc3cccnc3n2-c2ccccc2)c1 | i
c1ccc(-c2ccc(C3NCCc4[nH]cnc43)s2)cc1 (stereo not drawn) | i
CCN(CCN(C)C)c1ncc(NS(=O)(=O)c2cc(F)ccc2C)cc1C(=O)O | i
CCCc1cc(=O)n2[nH]c(CNc3ccccc3F)nc2n1 | +
Cc1cc(C)n(CCCC(=O)N2CCC3(CC2)NCCNC3=O)n1 | i
CCc1c(C)nc2ncnn2c1Sc1ccc(NC(=O)Nc2ccc3c(c2)OCCO3)cc1 | +
COc1ccc(-c2cc(=O)[nH]c(SCc3nc(-c4ccc(C)cc4)oc3C)n2)cc1 | i
O=C1NCC2(CCCN(Cc3ccc4ccccc4n3)CC2)O1 (stereo not drawn) | i
Cc1cccnc1NCCNC(=O)c1cccc2ccnn12 | i
COc1ccccc1N1CCN(C(=O)CCc2nc(-c3cc4ccc(C)cc4[nH]c3=O)no2)CC1 | +
SMILES | FECH inh
CCN1C(SCC(=O)Nc2ccc(Cl)cc2F)=NS(=O)(=O)c2ccccc21 | +
Cc1cccc(-n2c(CN3CCN(S(=O)(=O)c4cc(C)c(C)cc4C)CC3)nc3cccnc32)c1 | i
COc1cc(-c2nc(C(N)=O)c3c(n2)n(-c2ccc(F)cc2)c(=O)n3C)ccc1OC(C)C | i
Cc1cccc(NC(=O)c2ccc(CNc3nc4nc(C)cc(=O)n4[nH]3)cc2)c1 | i
Cc1cccc(NC(=O)CSCc2nc(-c3ccccc3)no2)c1C | i
Cc1cccc(CC(=O)NC2CC(=O)N(c3ccc(C)c(C)c3)C2)c1 (stereo not drawn) | i
Cc1cc(C)n2nc(CN(C(=O)CC(C)C)c3ccccc3)nc2n1 | i
CCCS(=O)(=O)N1CCC(n2c(-c3ccccc3)nc3cccnc32)CC1 | i
Cc1ccccc1-c1nc2nc(CNc3cccc(Cl)c3)cc(=O)n2[nH]1 | i
COCCn1c(CNS(=O)(=O)c2ccc(C)c(Cl)c2)nc2cccnc21 | i
Cc1ccn2c(=O)cc(COc3cccc(NC(=O)c4ccccc4C)c3)nc2c1 | i
Cc1ccc(-c2nc3cccnc3n2CCNS(=O)(=O)Cc2ccccc2)cc1 | +
COc1ccc(Cl)cc1Nc1cc(-c2ccc(C)cc2)nc(C)n1 | i
Cc1ccc(S(=O)(=O)N(Cc2ccccc2C)c2nc3nc(C)c(Cl)c(C)n3n2)cc1 | i
CCc1cc(Sc2ccccc2NC(=O)Cc2ccc(C)cc2)n2ncnc2n1 | i
Cc1ncccc1C(=O)N1CC[C@@H](c2ccc3ccccc3c2)[C@H](O)C1 | i
CCc1c(C)nc2ncnn2c1Sc1ccc(NC(=O)c2ccc(OC)c(OC)c2)cc1 | +
CS(=O)(=O)CCC(C(=O)N1CCC(Cc2ccccc2)CC1)N1Cc2ccccc2C1=O (stereo not drawn) | i
COc1ccc(CNc2nc3nc(CNc4cccc(OC)c4)cc(=O)n3[nH]2)cc1 | i
O=C1CN(Cc2cccc(Br)c2)S(=O)(=O)c2ccccc2N1Cc1cccc(F)c1 | i
COc1ccc(Nc2nc(NCC3CCCO3)nc3c2cnn3-c2ccccc2)cc1 (stereo not drawn) | i
Cn1c(=O)n(Cc2ccccn2)c(=O)c2cnc(-c3cccnc3)nc21 | i
CSc1ccc(CNC(=O)CSc2cc(Oc3cc(C)cc(C)c3)ncn2)cc1 | +
Cc1cnc(NCc2ccccc2CN2CCCC2=O)nc1N(C)C | i

Assay outcomes: PubChem BioAssay, Corson Lab, School of Medicine, Indiana University
